Shown is part of a subset that was picked to be rich in hits.
FBPA Giardia inh: qHTS Assay for Inhibitors of Fructose-1,6-bisphosphate Aldolase from Giardia Lamblia | purified Giardia FBPA | Potency, µM (titrated, usually from 59.6 µM), for the others: at the top dose activity, negative = inhibition, usual class: inhibitors | A8B2U2 | 0.71% of 290,000 active | AID 2451, 2010; also: potency is read from the fitted curve at half-maximal effect; % is scaled to controls: 0 for no effect and ±100 for the full control effect; nearly all actives have a fitted effect of over 55% in size
Target sequence (A8B2U2 whole entry, looked up): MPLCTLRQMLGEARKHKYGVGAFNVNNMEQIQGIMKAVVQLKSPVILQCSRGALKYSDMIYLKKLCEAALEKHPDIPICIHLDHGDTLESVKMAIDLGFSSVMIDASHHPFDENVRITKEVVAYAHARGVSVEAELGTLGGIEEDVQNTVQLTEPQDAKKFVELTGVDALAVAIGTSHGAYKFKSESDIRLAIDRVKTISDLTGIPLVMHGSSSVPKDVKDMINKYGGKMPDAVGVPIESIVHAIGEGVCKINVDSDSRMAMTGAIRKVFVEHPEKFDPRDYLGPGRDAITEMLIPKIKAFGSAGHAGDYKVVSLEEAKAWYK
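40 nM FBPA preincubated 10 min at RT with compound (up to 57.5 uM final), then substrate plus GAPDH/TPI/NAD/arsenate coupling and diaphorase/resazurin added. Fluorescence read after 20 min at RT, 525/598 nm.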
CHX counter: Cycloheximide Counterscreen for Small Molecule Inhibitors of Shiga Toxin. AID 2314, 2010. 12% of 300,000 active. max response, %. cell reporter, cycloheximide protein synthesis inhibition counterscreen; in the data active = max response mostly above about 13%, no sharp cut-off; inactive = mostly below about 14%; also: read at 38.3 µM for the half of the compounds with a filed dose; 0% is about no effect
Tb PYK inh: qHTS of Trypanosoma Brucei Inhibitors; pyruvate kinase (Trypanosoma brucei), Q57TT1; TbPYK enzyme, Kinase-Glo Plus ATP luminescence, 45 min; Potency, µM (titrated, usually from 76.8 µM), without a hit: at the top dose activity, negative = inhibition, hits mostly inhibitors; 0.12% of 410,000 active; also: potency is read from the fitted curve at half-maximal effect; % is scaled to controls: 0 for no effect and ±100 for the full control effect; nearly all actives have a fitted effect of over 50% in size
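Activity of T. brucei pyruvate kinase was followed by Kinase-Glo Plus luminescence after the enzyme reacted 45 min at room temperature with 130 uM ADP (final) and substrate. Test compounds were added before ADP at multiple concentrations.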
Shiga inhibitor: A qHTS for Small Molecule Inhibitors of Shiga Toxin. Vero cells, Shiga toxin protein synthesis inhibition reporter. inhibition, % at 38.7 µM. 9.2% of 290,000 active. AID 2315, 2010; in the data active = inhibition mostly above about 28%, no sharp cut-off; inactive = mostly below about 43%; also: 0% is about no effect
LmPK inhibitor: qHTS Assay for Inhibitors of Leishmania Mexicana Pyruvate Kinase (LmPK); purified LmPK, Kinase-Glo ATP luminescence, 1 h; Q27686; 0.37% of 290,000 active; Potency, µM (series often up to 57.5 µM), inactives show top-dose activity change, negative = inhibition, most hits filed as inhibitors; AID 1721, 2009; also: potency is read from the fitted curve at half-maximal effect; % is scaled to controls: 0 for no effect and ±100 for the full control effect
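ATP generated from ADP (0.1 mM) and PEP (0.5 mM) by 0.1 nM LmPK over 1 h at room temperature (pH 7.2 imidazole buffer) was detected by coupled luciferase luminescence. Values were normalized to uninhibited and no-enzyme wells.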
RE007 growth inh: qHTS Assay for Inhibitors of the HIV-1 protein Vpr | S. pombe RE007 Vpr strain, BacTiter-Glo ATP luminescence, 24 h | Potency, µM (series often up to 92.2 µM), without a hit: at the highest dose activity change, negative = less growth, most hits filed as inhibitors | 0.21% of 360,000 active | AID 651644, 2012; active = well fitted falling curve with a large enough effect; inconclusive = small, poorly fitted or top-dose-only effect; inactive = no such curve, though single readings can be large or run the other way; also: potency is read from the fitted curve at half-maximal effect; % is scaled to controls: 0 for no effect and ±100 for the full control effect; nearly all actives have a fitted effect of over 50% in size
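Fission yeast RE007 carrying one integrated HIV-1 vpr copy, seeded at OD 0.01 in PMG+AL medium with 23 nL pinned compound. Grown 24 h at 30 degrees; viability read by BacTiter-Glo luminescence after 5 min.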
Starred values were filed as active, the others as inactive; ? = inconclusive; . = no result shown; + = active, no number. Unless noted, calls follow the shape of the dose curve; as a rule, active = well fitted curve in the direction sought with a large enough effect; inconclusive = small, poorly fitted or top-dose-only effect, or another doubt; inactive = no such curve, though single readings can be large; an effect the other way counts as inactive or inconclusive.

SMILES	FBPA Giardia inh	CHX counter	Tb PYK inh	Shiga inhibitor	LmPK inhibitor	RE007 growth inh
CCOC(=O)N1CCN(C(=O)CSCC(=O)Nc2nc(-c3ccc(OC)cc3)cs2)CC1	1%	10	-12%	-3	-1%	3%
CC(=O)Nc1ccc(NC(=O)c2cc(-c3cc(C)cc(C)c3O)n[nH]2)cc1	2%	23*	-2%	32	-4%	-4%
COc1cccc(NC(=S)NCc2cccs2)c1	-2%	3	1%	43*	2%	-19%
COc1cccc(-c2nn(Cc3ccccc3)cc2CO)c1	1%	45*	1%	90*	2%	18%
Cc1nc2cc(N=NC3=C(O)CCCC3=O)ccc2s1	-4%	61*	-6%	89*	-25%	-18%
Cc1c(Cl)cccc1NC(=O)Cn1c(=O)n(Cc2nc(-c3ccccc3)no2)c(=O)c2cc3c(cc21)OCO3	.	.	0%	.	.	.
O=C(CSc1nc2ncccc2[nH]1)NCc1ccco1	.	1	1%	-9	12%	-14%
COc1ccc(-c2csc(NC(=S)NC(=O)/C=C/c3ccc(C(C)C)cc3)n2)cc1OC	-18%	23*	4%	14	5%	4%
COc1cccc(-n2c(Cn3nc(C(F)F)cc3C(F)F)n[nH]c2=S)c1	-17%	-3	?	-4	-5%	-7%
Cc1cccc(NC(c2cccc(Cl)c2)c2ccc3cccnc3c2O)n1 (configuration not stated)	.	.	20%	.	.	.
COc1cccc(C(=O)N/N=c2/oc3ccccc3cc2C(N)=O)c1	-14%	-1	1%	-5	11%	10%
O=[N+]([O-])c1nn(-c2ccc3c(c2)OCCO3)n(O)c1=Nc1ccc(Cl)cc1	-8%	34*	-2%	117*	-3%	-9%
O=C(COC(=O)c1cccc(S(=O)(=O)N2CCOCC2)c1)NCc1ccccc1	.	.	-12%	.	.	-25%
Cc1cccc(-n2c(=O)c3c(c4cc(C)ccc4n3C)n(CC(=O)Nc3ccc(C)c(C)c3)c2=O)c1	.	.	-5%	.	.	.
COc1cc(/C=C(/NC(=O)c2ccccc2)C(=O)Nc2ccc(O)cc2)c([N+](=O)[O-])cc1OC	-4%	0	-7%	-4	1%	2%
Cc1sc(-c2cc3ccccc3oc2=O)nc1-c1ccc(Cl)cc1	.	.	0%	.	.	.
CN(C)c1ccc(C(O)Cc2nc3ccccc3n2C)cc1 (configuration not stated)	-25%	25*	-3%	63*	6%	?
O=C(CSc1nc2c([nH]c3ccccc32)c(=O)n1-c1ccccc1F)Nc1cccc(Cl)c1	.	.	5%	.	.	.
COC(=O)c1c(-c2ccncc2)csc1NC(=O)c1ccoc1C	1%	21*	-3%	66*	3%	-2%
Nc1nc(NC(=O)c2ccco2)nn1-c1ccccc1	-2%	35*	1%	79*	-3%	2%
Cc1nc2cc(NC(=O)c3ccc(S(=O)(=O)N(C)c4ccccc4)cc3)ccc2o1	-1%	30*	-11%	126*	-5%	14%
COc1ccc(C(=O)Nc2nnc(SCC(=O)NCc3ccco3)s2)cc1OC	.	10	1%	12	-6%	-3%
CC(=O)c1sc(-c2ccccc2)nc1C	-1%	35*	8%	44	-7%	-21%
Cc1cccc(NC(=S)NCc2cccs2)c1	-2%	8	-3%	10	2%	0%
O=C(Cc1cccs1)N/N=C\c1ccc(O)cc1	3%	32*	4%	51*	2%	8%
SMILES	FBPA Giardia inh	CHX counter	Tb PYK inh	Shiga inhibitor	LmPK inhibitor	RE007 growth inh
O=Cc1ccc(OCc2nnc(-c3ccccc3Br)o2)cc1	2%	21	-2%	57*	4%	15%
O=C(c1ccc(Cl)cc1)N1CCN(c2ccc(N3CCOCC3)nn2)CC1	.	.	8%	.	.	4%
Nc1ccc(/C=C/C(=O)c2ccco2)cc1	-9%	69*	-4%	+	-22%	?
Cc1cc(NC(=O)CCc2ccccc2)c([N+](=O)[O-])cc1C	-7%	36*	-2%	-2	3%	-1%
COc1ccc(/C=N/NC(=O)c2cccnc2)c2ccccc12	21%	-2	-5%	-6	2%	6%
Cc1cccc(NC(=O)c2cc(Cl)sc2Cl)c1C	2%	-2	-7%	-13	3%	-1%
CSc1nsc(/C=C/Nc2ccc(C)c(C)c2)c1C#N	?	28	0%	45*	7%	-2%
O=C(CN1CCCCC1)Nc1cc(S(=O)(=O)N2CCOCC2)ccc1N1CCCC1	.	.	1%	.	.	-6%
Cc1ccc(NC2c3ncccc3C(=O)N2c2ccccc2C)cc1C (configuration not stated)	-20%	22*	?	72*	-2%	-16%
O=c1c2ccccc2n(Cc2ccccc2F)c(=O)n1-c1cccc(F)c1	.	.	8%	.	.	.
O=C(NCc1ccccc1)c1cc2ccccc2oc1=O	-4%	50*	-2%	44*	1%	4%
Cc1cccc2[nH]c(SCC(=O)N3CCOCC3)nc12	0%	21	-9%	109*	-1%	2%
CCOc1cccc(C(=O)Nc2c(C(=O)c3ccc(OC)cc3)oc3ccccc23)c1	.	.	-8%	.	.	.
CCOC(=O)C1CCN(CC(=O)N2CCc3ccccc32)CC1	8%	-1	14%	16	1%	-6%
O=C(Nc1ccc(N2C(=O)C3C4C=CC(C4)C3C2=O)cc1Cl)c1cccs1 (configuration not stated)	9%	6	3%	3	3%	6%
O=C(COC(=O)Cn1[nH]c(=O)c2ccccc2c1=O)NNC(=O)c1ccccc1	.	.	0%	.	.	3%
CC(C)(C#CCN1CCCCC1)OCCOC(c1ccccc1)c1ccccc1	-11%	6	1%	17	1%	-12%
O=C(Cc1noc2ccccc12)Nc1ccc(Cl)cc1	-2%	35*	1%	22	-2%	-13%
COc1ccccc1Oc1ncnc2c1cnn2-c1ccccc1	-13%	43*	3%	117*	-3%	-4%
O=C(Nc1ncn[nH]1)c1ccccc1Br	1%	-3	3%	-9	1%	-10%
